Only some compounds are listed: those with a hit (about 19% of all), similar ones and a draw of the others.
ELG1 repair inh: inhibitors of ELG1-dependent DNA repair in HEK293T cells | 330,000 tested, 2.3% active | Potency, µM (doses to about 46.1 µM), usual class: inhibitors | HEK293T ELG1-luciferase reporter, luminescence, 16 h; DNA damage induced by 5-fluorouridine; further: nearly all actives have a fitted effect of over 55% in size
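Quantitative HTS, concentration-response format. 2,000 cells/well co-treated with 5-fluorouridine and compound, 16 hr in 5% CO2 at 37 °C; ONE-Glo luminescence read after 30 min.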
TDP1 cell noCPT: qHTS for Inhibitors of human tyrosyl-DNA phosphodiesterase 1 (TDP1): qHTS in cells in absence of CPT | DT40 Tdp1-/- hTDP1 cells, no CPT, ATP luminescence, 48 h | Potency, µM (doses to about 46.2 µM), actives largely listed as inhibitors | 420,000 tested, 15% active; further: nearly all actives have a fitted effect of over 55% in size
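Seeded 400 DT40-hTDP1 cells/well (vehicle DMSO, no 20 nM CPT); pinned compounds; ≥48 hr at 37 °C; CellTiter-Glo luminescence as viability measure.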
HT1080NT lethal: kills 2HG-producing HT-1080-NT fibrosarcoma cells; HT-1080-NT fibrosarcoma viability, CellTiter-Glo ATP luminescence, 48 h; Potency, µM (series often up to 46.1 µM), usual class: cytotoxic; 360,000 tested, 1.6% active; AID 686970;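 further: NT is the 2HG producing partner of a matched IDH1 knockdown line; nearly all actives have a fitted effect of over 55% in size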
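Toxicity toward the 2HG-producing NT line was scored as %Activity, normalised to DMSO and no-cell wells, from CellTiter-Glo luminescence after 48 hours' treatment.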
TDP1 cell CPT: DT40-hTDP1 cell growth loss with CPT. chicken DT40 Tdp1-/-;hTDP1 cells + 20 nM CPT, ATP luminescence, 48 h. Potency, µM (top dose mostly 46.2 µM), most hits filed as inhibitors. 420,000 tested, 12% active; further: nearly all actives have a fitted effect of over 55% in size
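Cell growth measured by CellTiter-Glo luminescence after a minimum 48 h, 37 C compound exposure with 20 nM CPT in Tdp1-knockout DT40 cells stably expressing hTDP1, seeded 400/well; qHTS titration format.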
HT1080 IDH1KD tx: HT-1080 IDH1 knockdown cell toxicity (counter line). 360,000 tested, 2% active. Potency, µM (titrated, usually from 46.1 µM), usual class: cytotoxic. AID 686971. HT-1080 IDH1 knockdown viability, ATP luminescence, 48 h
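Luminescent ATP read-out (CellTiter-Glo, 10 min at room temperature) after 48 h compound exposure at 37 °C gave viability of IDH1-knockdown HT-1080 cells. Activity was normalised to DMSO and cell-free wells, then fitted as concentration-response curves.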
IL-1B inflam inh: blocks inflammasome-driven IL-1 beta release; THP-1 LPS/ATP IL-1B secretion, AlphaLISA, 16 h; hits give low values; activity change, % at 57.5 µM; 360,000 tested, 4.7% active; AID 743279; in the data active means activity change below about -50%; inconclusive means mostly about -30% to -49%
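Secreted IL-1B measured by AlphaLISA bead assay after 16 h compound exposure of THP-1 cells; compounds (final up to 57.5 uM) added 1 h before LPS (250 ng/mL) and ATP (1.25 mM) stimulation; lower signal means less secretion.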
A number is an active result; n = inactive; u = inconclusive; x = no result shown; [ ] = dose if it differs, or a comment. Unless noted, the call rests on the fitted dose curve; in most records, active means well fitted curve in the direction sought with a large enough effect; inconclusive means small, poorly fitted or top-dose-only effect, or another doubt; inactive means no such curve, though single readings can be large; an effect the other way counts as inactive or inconclusive.

SMILES	ELG1 repair inh	TDP1 cell noCPT	HT1080NT lethal	TDP1 cell CPT	HT1080 IDH1KD tx	IL-1B inflam inh
CCOc1ccccc1NC(=O)COC(=O)c1c[nH]c2ccccc12	n	u	n	u	n	n
CCCC(=O)Nc1ccc2c(c1)nc(CCN1CCCCC1)n2C	n	n	n	n	n	n
CC(C)(C)c1ccc(OCc2ccc(C(=O)N/N=C/c3ccc(O)c(O)c3)cc2)cc1	n	1.5µM	26µM	1.3µM	u	n
COc1cc2ncnc(Nc3cccc(Br)c3)c2cc1OC	x	u	x	16.8µM	x	x
Cc1cc(Cl)c(S(=O)(=O)NC2CCCC2)cc1OCC(=O)NC1CCCCC1	9.2µM	23.1µM	n	25.9µM	20µM	n
COc1ccc(CCNc2ccc(C(CC(N)=O)NC(=O)c3cc(C)cc(C)c3)cc2[N+](=O)[O-])cc1 (centres undefined)	u	n	n	n	n	n
CCCCOC(=O)c1ccc(NC(=O)CN2C(=O)NC3(CCCCCC3)C2=O)cc1	n	8.2µM	n[9.24 µM]	10µM	u	u
COc1ccccc1N1CCN(C(=O)CCN2C(=O)c3cccc4cccc(c34)C2=O)CC1	n	u	n	u	n	n
CCOC(=O)c1cnc2c(c(C)nn2CC)c1NCCN1CCOCC1	n	u	n	n	n	n
O=C1CN(C(=O)COC(=O)CCS(=O)(=O)c2ccccc2Cl)c2ccccc2N1	n	u	n	18µM	n	n
CC1=Nc2ccccc2N=C(NC(=O)CSc2nnnn2-c2ccccc2)C1c1ccccc1 (centres undefined)	x	29µM	n	u	n[9.24 µM]	n
COCCNC(=O)C1(C)CCCN(Cc2ccc3ccccc3c2Br)C1 (centres undefined)	x	u	n	u	u	n
Cc1[nH]c(=O)[nH]c1C(=O)CCCCC(=O)O	n	n	n	n	n	-95
Cc1ccc(C2CCN(C(=S)NC3CCCCC3)C2)cc1 (centres undefined)	u	18µM	u	u	u	n
CCOc1cc2[nH]c(=S)n(Cc3ccc(C(=O)O)cc3)c(=O)c2cc1OCC	n	n	n	n	n	n
Cc1ccc(C)c(-n2nnc3ccccc3c2=O)c1	x	u	n	n	n	n
N#Cc1ccc(-c2csc(NC(=O)C3CC3)n2)cc1	n	0.37µM	n	0.73µM	n	n
Cc1cc2ncn(/N=C/c3cc(Br)ccc3O)c2cc1C	n	x	x	x	x	x
COc1ccc(NC(=O)N2CCC3(CC2)CCN(C(=O)c2cccc(F)c2)CC3)cc1	x	n	x	n	x	x
Cc1cccc(NC(=S)N(CCN(C)C)Cc2cccs2)c1	n	n	n	n	n	n
COc1cccc(-n2c(SCC(=O)Nc3cc(C)ccc3C)nc3c(oc4ccccc43)c2=O)c1	x	13µM	x	u	x	x
Cc1ccc2c(c1)C(=O)[C@@]1(O)CCN(c3ccccc3)C1=N2	x	u	x	8.4µM	x	x
CCc1cccc2c(C(=S)N3CCCC3)c[nH]c12	n	n	n	n	n	n
COc1cccc(CC(O)CC2c3c(cc4c(c3OC)OCO4)CCN2C)c1 (centres undefined)	x	15µM	n	21µM	n	n
O=C(Cn1ncc2c3ccccc3n(Cc3ccccc3F)c2c1=O)NCCCc1ccccc1	x	18µM	x	u	x	x
SMILES	ELG1 repair inh	TDP1 cell noCPT	HT1080NT lethal	TDP1 cell CPT	HT1080 IDH1KD tx	IL-1B inflam inh
CC(C)[Si]1(C(C)C)OCC2OC(n3cnc4c(N)ncnc43)C(N)C2O[Si](C(C)C)(C(C)C)O1 (centres undefined)	x	11.6µM	n	13µM	u	u
CC1(C)CO[C@H](CC(=O)O)CN1	x	n	x	n	x	x
C=C(C)CN(CC)C(=O)CN1C(=O)NC(C)(c2ccc3ccccc3c2)C1=O (centres undefined)	n	n	n	n	n	n
CCOC(=O)c1nc(NCc2ccccc2F)c2ccccc2n1	n	u	n	u	n	n
COC(=O)C1=C(O)/C(=C\c2cc(C)n(-c3ccccc3F)c2C)N=C1C	n	n	n	n	n	n
COc1ccc(-c2noc(N3CCN(c4cccc(Cl)c4)CC3)n2)cc1OC	x	8.2µM	x	u	x	x
COc1ccc(-c2cc(C(=O)N3CCCC3)c3ccccc3n2)cc1OC	u	n	n	n	n	n
CCCCSCc1[nH]c(=O)[nH]c1C(=O)CCCCC(=O)OCC	n	n	n	n	n	n
CCN1CCC(N2CCN(c3ccccc3OC)CC2)CC1	n	n	n	n	n	n
CCOc1cc(/C=C2\SC(=NC)N(C)C2=O)c(Br)cc1OC(C)=O	n	20.6µM	n	u	n	n
COC(=O)COc1ccc(NS(=O)(=O)c2cccc([N+](=O)[O-])c2)cc1	n	n	n	n	n	-152
COc1ccc(NS(=O)(=O)c2cc(N)ccc2N2CCCC2)cc1	n	u	n	u	n	n
COc1ccc(OC)c(NC(=O)c2sc3ncnc(N4CCN(c5ccccn5)CC4)c3c2C)c1	2.6µM	21µM	u	u	n	n
CCOC(=O)c1c(CN2CCN(Cc3ccccc3)CC2)n(C)c2cc(Br)c(OC)cc12	n	16µM	n	u	n	n
COc1cccc(Cn2c(=O)c(-c3ccc(Cl)cc3)nc3cnc(N4CCN(C)CC4)nc32)c1	x	n	x	n	x	x
Cc1ccc(C(=O)Oc2oc(-c3ccco3)nc2C=Nc2ccc(Cl)cc2)cc1	u	23µM	n	18µM	n	-51
CCNC(=O)C(=O)Nc1ccc2c(c1)N(S(=O)(=O)c1cccs1)CCC2	n	u	n	u	n	n
CCOc1cc(NC(=O)C2CCCCC2)c(OCC)cc1NC(=O)c1ccccn1	u	1.6µM	n	3.7µM	n	n
COc1ccc(CNC(=O)C2CCN(C(=O)c3ccc(-n4ccc5ccccc54)s3)CC2)cc1	x	13µM	x	10µM	x	x
C=CCn1c(Cn2c(-c3cnccn3)nc3ccccc32)nc2ccccc21	x	u	n	n	n	n
COc1ccccc1Nc1c2c(nc3ccc(NC(=O)c4ccccc4F)cc13)CCCC2	x	16.4µM	x	5.17µM	x	x
CN(C(=O)c1ccccc1)C(=O)c1ccccc1	x	n	n	n	n	n
Cc1ccc(CNC(=O)c2ccc3c(c2)N(Cc2cccc(C)c2)C(=O)CS3)cc1	x	21µM	x	u	x	x
CCc1c(OC(C)=O)c2ccccc2n(C)c1=O	u	n	n	n	n	n
CCc1cc(C(=O)NCC2Cc3cc(-c4ccccc4C(C)=O)ccc3O2)no1 (centres undefined)	x	u	x	n[9.04 µM]	x	x
COc1cc2ccnc(C=O)c2cc1OC	x	2.59µM	n	4.61µM	u	n
O=C(CSc1ccnc(=O)[nH]1)NCc1ccc(F)cc1	x	n	x	n	x	x
CCOc1cccc(C(=O)Nc2ccc(-c3nc4cc(C)cc(C)c4o3)cc2)c1	x	n	x	n	x	x

Assay outcomes from PubChem BioAssay.
